This assay can be described thus: HepG2 liver cancer cell viability effects, profiling panel, resazurin fluorescence, 24 h, PK04 Diversity Set (AID 1172). Note: test concentration not given here. The settings on record: higher = more signal. A general note: Resazurin is reduced to fluorescent resorufin, in cell work by metabolically active cells.
In turn, `COc1cc2c(cc1O)C(C1CC1)N(Cc1cccc(OC(F)(F)F)c1)CC2` (stereo not given) registered a z-score of -0.882.
In the case of `C=CC[C@]1(C(=O)N2CCOCC2)COC(c2ccc(OCCCO)cc2)=N1`, the z-score amounted to 1.31.
For `C=CC[C@]1(C(=O)N2CCCCC2)N=C(c2ccc(OCCCO)cc2)O[C@H]1c1ccccc1CN=[N+]=[N-]` the value was 0.948.
The molecule `COc1ccc(CCNC(=O)[C@@]2(Sc3ccc(C)cc3)CC(=O)N(Cc3ccccc3C(F)(F)F)[C@@H]2c2ccc(CO)cc2I)cc1` returned a z-score of 0.267.
The molecule `O=C1N(CCS(=O)(=O)c2ccccc2)c2ccccc2[C@H]2OC(c3ccc(OCCCO)cc3)=N[C@@]12Cc1ccccc1` gave a z-score of 0.676.
To `CCCCC[C@H]1OC[C@@]23C=C(Br)[C@@H](CC12)[C@@]1(CO1)C3=O` (stereo not given in full) belongs 0.213.
To `COC(=O)[C@@]1(Cc2ccc(OC)cc2)[C@H]2c3cc(C(=O)N(C)C)n(Cc4ccc(OC(F)(F)F)cc4)c3C[C@H]2CN1C(=O)c1ccccc1` belongs -0.409; to `CCC#CCN(Cc1ccccc1Br)[C@H](/C=C/C1CC1)[C@@H](O)Cc1ccccc1`, 2.23; to `CC[C@@H]1O[Si](C(C)C)(C(C)C)c2c1cc(-c1cc(C)c(OC)c(C)c1)nc2-c1ccc(Oc2ccccc2)cc1`, 1.41.
To `CCCNC(=O)[C@@]1(C)c2ccccc2C(=O)N(c2ccc(C)cn2)[C@H]1c1ccc(CO)cc1` belongs -0.112; to `[N-]=[N+]=Nc1ccccc1[C@@H]1OC(c2ccc(OCCCO)cc2)=N[C@]1(Cc1ccccc1)C(=O)N1CCCCC1`, -0.819; to `COc1ccc([Si](C)(C)[C@@H]2[C@@H](CCO)O[C@]3(C(=O)N(Cc4ccccc4)c4ccc(N5C(=O)c6cccc7cccc5c67)cc43)[C@H]2C)cc1`, -0.0019.
The molecule `COc1cccc(C)c1NC(=O)O[C@H]1[C@H](OC(=O)Nc2ccc3c(c2)OCO3)[C@@H](OC(=O)Nc2ccc3c(c2)OCO3)[C@@H](OC)O[C@@H]1CO` had a z-score of -0.808.
To `Cc1cc(C)c(C(O)C2C=CC3C(=O)N(c4ccccc4)C(=O)C3N2Nc2ccccc2F)c(C)c1` (stereo not given) belongs 0.485.
To `CCCC1(C(=O)OC)C=C2C(=C(C)C(=O)C2C)CN1` (stereo not given) belongs -1.11; to `O=C(NCCN1CCOCC1)[C@@H]1c2ccccc2C(=O)N(Cc2ccccc2Cl)[C@H]1c1ccc(CO)cc1`, -0.0211.
To `C=C(/C(=C/C[C@H](OC(C)=O)c1ccc(CO)o1)c1cnc2ccccc2c1)C(C)C` belongs 0.523; to `CCOC(=O)C[C@H]1[C@H](OC(=O)Cc2ccc3c(c2)OCO3)[C@@H](NC(=O)c2ccc3ccccc3n2)c2cc(OCCCO)ccc2N1C(=O)c1ccc2ccccc2n1`, 0.482; to `[N-]=[N+]=Nc1ccccc1C[C@]1(C(=O)NCCN2CCOCC2)COC(c2ccc(OCCCO)cc2)=N1`, 1.14.
Consider `COc1ccc(CCNC(=O)[C@@H]2c3ccccc3C(=O)N(C3CCCCC3)[C@H]2c2ccc(CO)cc2)cc1`, for which the z-score is -0.0966.
Molecule `COCCOC(=O)N1C(=O)[C@@]2(c3ccccc31)[C@H](C(=O)NC[C@H](O)c1ccccc1)[C@H]1C(=O)O[C@H](c3ccccc3)[C@H](c3ccccc3)N1[C@@H]2c1ccc(O)cc1` had a z-score of 0.248.
For `COC(=O)[C@]1(CCS(=O)(=O)c2ccccc2)N=C(c2ccc(OCCCO)cc2)O[C@@H]1c1ccccc1N=[N+]=[N-]` the value was -1.28; for `CC(C)C(CO)N1C(=O)[C@@H]2C3C(=O)OCCC/C=C\[C@H]3OC23C=CCN(c2ccc4ccccc4c2)C(=O)[C@@H]13` (stereo not given in full), -0.507.
For `CN1C2C=C(CCCO)C(C3C(=O)N(C(N)=O)C(=O)C32)C1C1CC1` (stereo not given) the value was -0.444; for `NCCCCCNC(=O)[C@@H]1C[C@@H]2C(=O)N[C@@H](CCCCN)C(=O)N2[C@@H]1c1ccc(O)cc1`, 0.983; for `CCCCCC1=C2CNC(C)(C(=O)OC)C=C2C(C)C1=O` (stereo not given), -0.901.
To `COc1ccc(CCNC(=O)[C@@]2(c3ccc([N+](=O)[O-])cc3)CC(=O)N(C3CCCCC3)[C@@H]2c2ccc(CO)cc2)cc1` belongs 0.159.
`COCCOC(=O)N1C(=O)[C@@]2(c3cc(C#CCC(C(=O)OC)C(=O)OC)ccc31)[C@H](c1ccc(OCCO)cc1)N1[C@H](c3ccccc3)[C@H](c3ccccc3)OC(=O)[C@H]1[C@@H]2C(=O)N1CCc2cc(OC)c(OC)cc2C1` gave a z-score of 0.125.
To `O=C(c1ccccc1)N1C(=O)[C@]2(Cc3ccccc31)N=C(c1ccc(OCCCO)cc1)O[C@@H]2c1ccccc1` belongs -2.28; to `COc1ccc([Si](C)(C)[C@@H]2[C@@H](CCO)O[C@]3(C(=O)N(Cc4ccccc4)c4ccc(N5CCOC5=O)cc43)[C@H]2C)cc1`, -1.13.

Values taken from PubChem BioAssay.
